Screening data (PubChem)
LASV entry inh: Lassa virus entry inhibition | AID 540256 | 1.2% of 300,000 active | Potency, µM (series often up to 37.9 µM), inactives show at the top dose activity change, negative = inhibition, most hits filed as inhibitors | Lassa virus pseudotype entry inhibition, cell reporter; calls by dose curve; tested in HEK293 cells; also: potency is read from the fitted curve at half-maximal effect; % is scaled to controls: 0 for no effect and ±100 for the full control effect; nearly all actives have a fitted effect of over 50% in size
Marburg entry inh: blocks Marburg virus binding to or entry into cells | Marburg virus pseudotyped entry inhibition, cell reporter | Potency, µM (doses to about 37.8 µM), inactives show at the top dose activity change, negative = inhibition, most hits filed as inhibitors | 1.8% of 300,000 active | AID 540276; calls by dose curve; tested in HEK293 cells; also: potency is read from the fitted curve at half-maximal effect; % is scaled to controls: 0 for no effect and ±100 for the full control effect
HCV inh: inhibitors of hepatitis C virus infection; 3.4% of 340,000 active; Potency, µM (top dose mostly 41.8 µM), without a hit: at the top dose activity change, negative = inhibition, usual class: inhibitors; Huh7.5.1 HCVcc-Cre infection, luciferase reporter, 44 h; active = well fitted inhibition curve with a large enough effect; inconclusive = small, poorly fitted or top-dose-only effect, or another doubt; inactive = no such curve, though single readings can be large or run the other way; also: potency is read from the fitted curve at half-maximal effect; % is scaled to controls: 0 for no effect and ±100 for the full control effect
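Antiviral activity was scored by luciferase reporter output from cells infected with HCVcc-Cre (~0.5 moi) in presence of compound, 44 h infection period, cells seeded 1,000/well 4 h prior.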
SARS PLP yeast: blocks SARS-CoV papain-like protease in a yeast assay | S. cerevisiae expressing SARS-CoV PLpro, growth rescue | Potency, µM (highest dose often 32.9 µM), for inactives: at the highest dose activity, positive = growth rescue, most hits filed as activators | 0.19% of 330,000 active | AID 485353; calls by dose curve; also: potency is read from the fitted curve at half-maximal effect; 0% is about no effect; nearly all actives have a fitted effect of over 55% in size
HCMV antiviral: inhibitors of human cytomegalovirus | HFF cells, HCMV-luciferase reporter, 72 h; active compounds read low | activity change, negative = inhibition, % at 57.5 µM | 4.5% of 410,000 active; in the data active = activity change below about -60%; inconclusive = no clear call, values can overlap the other calls; inactive = above about -39%; also: % is scaled to controls: 0 for no effect and ±100 for the full control effect
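Steps: HFFs plated, 16 h 37C; compounds added; HCMV-luciferase added to MOI 1 PFU/cell; 72 h 37C; OneGlo reagent, 5 min room temperature; luminescence read, normalized to controls.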
FMDV inh: antivirals against foot and mouth disease virus | FMDV antiviral cell-based qHTS | Potency, µM (doses to about 57.9 µM), inactives show at the top dose activity change, negative = inhibition, usual class: inhibitors | 1.2% of 410,000 active; calls by dose curve; tested in HEK293T cells; also: read-out not given here; potency is read from the fitted curve at half-maximal effect; % is scaled to controls: 0 for no effect and ±100 for the full control effect; nearly all actives have a fitted effect of over 45% in size
* = called active by the depositor; ? = inconclusive; / = not tested or not shown; ! = not active in a repeat; [ ] = dose if it differs, or a comment. Most compounds without a hit are left out; they make up all but 8% or so of the library.

SMILES	LASV entry inh	Marburg entry inh	HCV inh	SARS PLP yeast	HCMV antiviral	FMDV inh
Cc1ccc(C)c(NC(=O)CN(C)C(=O)C2CCN(C(=O)Nc3ccccc3)CC2)c1	-2%	28%[46.1 µM]	3%	12%	-33	4%
COc1cc(OC)cc(C(=O)N[C@H](C(=O)NCCc2ccc(S(N)(=O)=O)cc2)C(C)C)c1	/	8%[46.1 µM]	-2%	23%	19	8%
CN(C)c1ccc(C(CNC(=O)COc2ccccc2)N2CCOCC2)cc1 (stereo not given)	-3%[46.1 µM]	/	/	/	-26	-20%
COc1ccc2[nH]c(-c3cccc(F)c3)cc(=O)c2c1	8%	-5%	4%[8.37 µM]	-14%	-62*	56%
O=c1c2ccccc2nc(N2CCCC2)n1-c1ccc(Cl)cc1	1%	11%	?	-2%	-63*	-26%
COc1cc(/C=C/c2nnc3c4ccccc4ncn23)cc(OC)c1OC	?	?	2.2µM*	-7%	19	0%
COc1ccc(-c2sc3ccccc3c2C#CCCO)cc1	/	/	?	-30%	93	-12%
Oc1ccc(/C=N/Nc2cc(N3CCOCC3)nc(N3CCOCC3)n2)cc1	-19%	6.5µM*	?	/	26	/
COc1cc(/C=C2\CCc3ccccc3C2=O)cc(OC)c1OC	?	?	?	-26%	-74*	-27%
CC1=CC2OC3CC4OC(=O)C=CC=CC(C(C)O)OCC(O)C(C)CC(=O)OCC2(CC1O)C4(C)C31CO1 (stereo not given)	?	-72%	/	/	-97*	/
CN(C)C(=O)Oc1c(Cl)cc(Cl)c2ccccc12	7%	7%	-8%	-7%	-71*	-22%
Cc1ccc(C)c(NC(=O)Cn2c(=O)n(CCC(C)C)c(=O)c3cccnc32)c1	/	17%[46.1 µM]	/	/	15	10%
O=C(NCc1cccnc1)c1ccc2c(c1)C(=O)N(Cc1ccccc1)C2=O	6%	?	1%	0%	6	?
CCC(c1nnnn1C1CCCCC1)N(Cc1ccco1)Cc1cc2ccc(OC)cc2[nH]c1=O (stereo not given)	?	?	3.5µM*	-1%	?	?
CCC1CCCCN1C(=O)c1ccc(OC2CCN(C(=O)C3CC3)CC2)cc1 (stereo not given)	-16%	-11%[46.1 µM]	-9%	0%	-23	-15%
Cc1ccccc1Cn1nnc(-c2cccc(C(=O)O)c2)n1	13µM*	5.8µM*	3%	-6%	150	-51%
Cc1cc(C)c(S(=O)(=O)n2cnc(C)c2)c(C)c1	-19%[46.1 µM]	/	/	/	-8	-19%
CCC(C)(C)n1nnnc1C(C(C)C)N(Cc1ccco1)Cc1cc2cc3c(cc2[nH]c1=O)OCO3 (stereo not given)	2%	16µM*	22µM*	-1%	68	?
COc1cccc(C(=O)N2CCCC(c3nc(SCCN4CCOCC4)ncc3C)C2)c1 (stereo not given)	/	/	/	/	/	-24%
O=c1c2ccccc2nc(/C=C/c2ccc3c(c2)OCO3)n1-c1cccc(O)c1	?	2%	-11%	1%	?	-22%
O=C(CN1CCCCC1)NCC(=O)Nc1ccc(Br)cc1C(=O)c1ccccc1	?	?	11µM*	-5%	13	-23%
CCN1C(=O)CS/C1=N\S(=O)(=O)c1ccc(Cl)cc1	-5%	0%[46.1 µM]	16%	-2%	4	-15%
Cc1ccc(Nc2nc(Oc3ccc(OCc4ccccc4)nn3)nc(N3CCOCC3)n2)cc1	-3%	?	-5%	0%	35	?
Cc1c(C=O)c(C=O)c(C)n1Cc1ccccc1	?	?	?	-17%	-81*	?
COc1ccc2sc(-c3ccccc3OC)c(C#Cc3cncn3C)c2c1	/	/	?	-16%	-30	-24%
SMILES	LASV entry inh	Marburg entry inh	HCV inh	SARS PLP yeast	HCMV antiviral	FMDV inh
CCOC(=O)c1c(C=O)c(C)n(Cc2ccccc2Cl)c1C	2%	11%	?	-16%	-8	?
O=C(NCCCCc1ccccc1)Nc1ccc(F)cc1	/	/	?	-12%	-30	46%
COc1cc2[nH]c(=O)n(CCC(=O)N3CCN(c4ccc(Cl)cc4)CC3)c(=O)c2cc1OC	6%[46.1 µM]	-3%[46.1 µM]	/	/	-11	-23%
O=C(c1ccco1)N1CCN(c2ncnc3sc4c(c23)CCC4)CC1	-8%	-5%	?	-4%	-67*	?
COc1cccc(-c2cnc3c(NC(C)=O)cc(-c4ccccc4OC)cn23)c1	/	/	/	/	-32	?
O=[N+]([O-])c1ccc(Cc2ccc([N+](=O)[O-])cc2)cc1	2%[46.1 µM]	?	0%	/	-1	-19%
COC(=O)c1cc2sccc2n1Cc1nc(-c2cccc(Cl)c2)oc1C	/	1%[46.1 µM]	1%	-3%	-65*!	?
CCOc1ccc(OCC)c(NC(=O)CN2CCN(c3cccc(C)c3)C(C)C2)c1 (stereo not given)	?	?	8.9µM*	2%	-7	?
O=C1c2ccc3c4c(ccc(c24)C(=O)N1c1cccc(O)c1)CC3	2%	-28%	13%	0%	?	11%
COc1ccc(CCNC(=O)c2ccc(Cn3c(=O)c4ccccc4n(Cc4ccc(C)cc4)c3=O)cc2)cc1OC	7%[46.1 µM]	?	/	/	11	-29%
Nc1c(C(=O)O)sc2nc3c(cc12)CCCC3	/	/	12%	1%	-5	-4%
CC1(C)CC(C(=O)Nc2ccccc2)C(=O)O1 (stereo not given)	3%	8%[46.1 µM]	5%	/	7	18%
CCOC(=O)c1[nH]cnc1N=Nc1c(O)ccc2ccccc12	?	?	7.9µM*	7%	-97*	-19%
CCCc1cc(-c2[nH]ncc2-c2ccc3c(c2)OCCCO3)c(O)cc1OC	/	8%	?	-47%	-6	/
CCn1c2ccccc2c2cc(/C=N/O)ccc21	6%	-30%	11µM*	-2%	-74*	-21%
O=C(C1CCCN(Cc2ccc(Br)cc2)C1)N1CCCCC1 (stereo not given)	/	/	11µM*	1%	?	?
COC(=O)c1[nH]c2ccccc2c1NC(=O)CN1CCN(c2cccc(OC)c2)C(C)C1 (stereo not given)	-14%	?	?	-9%	-103*	?
CC(=O)N[C@@H](C(=O)O)C(C)(C)SN=O	/	/	/	/	/	-26%
Cc1ccccc1/C=C/c1cc[n+](C)cc1	/	/	?	-1%	?	-6%
CCC1(c2ccc(F)cc2)NC(=O)N(CC(=O)NC2CCCCCC2)C1=O (stereo not given)	-2%	-17%	?	-7%	19	-3%
COc1ccc(OC)c(-c2cc(C(=O)NCCc3ccccc3)c3c(-c4ccc(C)cc4)[nH]nc3n2)c1	6%[46.1 µM]	/	/	/	3	1%
COc1ccc(Cn2c(=O)c3ccccc3n3c(-c4cccc(OC)c4OC)nnc23)cc1	-2%[46.1 µM]	2%[46.1 µM]	/	/	-89*	-15%
